Several values for one entry are separate records, joined by “and”; a condition that tells them apart may be missing. Equal entries are not always repeated. Out of some 5,500 compounds screened, about 2,000 (36%) were called active. Roughly 18% stayed inconclusive and do not appear here. No stated cut-off is given here; in the data, active means normalized growth mostly below about 0.91 (no sharp cut-off); inconclusive means no clear call, values can overlap the other calls; inactive means mostly above about 0.92. The list shows a part of the results.
Assay: chemical genetic growth profiling, strain panel (AID 1159580);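 further: tested at 20 µM; growth read once vehicle control cultures reached saturation at 30 °C; 1 = growth at the plate median or of vehicle wells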
Conditions: S. cerevisiae deletion strains, growth OD

Measured: normalized growth

Cc1ccccc1OCC(O)CO (centres undefined)
inactive: locus YAL013W, strain DEP1, stronger effect = lower value 1.02 | locus YAL021C, strain ccr4, stronger effect = lower value 0.971 | locus YAL026C, strain drs2, stronger effect = lower value 0.974 | locus YAL030W, strain snc1, stronger effect = lower value 0.967 | locus YBL061C, strain skt5, stronger effect = lower value 0.962 | locus YBR009C, strain hhf1, stronger effect = lower value 0.985 | locus YBR021W, strain FUR4, stronger effect = lower value 1.03 | locus YBR023C, strain chs3, stronger effect = lower value 0.964 | locus YBR171W, strain sec66, stronger effect = lower value 0.973 | locus YBR229C, strain ROT2, stronger effect = lower value 1.02 | locus YBR231C, strain swc5, stronger effect = lower value 0.98 | locus YBR279W, strain paf1, stronger effect = lower value 0.974 | locus YCL011C, strain gbp2, stronger effect = lower value 0.971 | locus YCL016C, strain dcc1, stronger effect = lower value 0.967 | locus YCL029C, strain bik1, stronger effect = lower value 0.998 | locus YCL061C, strain MRC1, stronger effect = lower value 0.993 | locus YCL069W, strain vba3, stronger effect = lower value 0.981 | locus YCR088W, strain abp1, stronger effect = lower value 0.969 | locus YDL005C, strain med2, stronger effect = lower value 0.976 | locus YDL035C, strain GPR1, stronger effect = lower value 1.03 | locus YDL040C, strain nat1, stronger effect = lower value 0.967 | locus YDL074C, strain BRE1, stronger effect = lower value 1.05 | locus YDL101C, strain DUN1, stronger effect = lower value 1.03 | locus YDL134C, strain PPH21, stronger effect = lower value 1.04 | locus YDL185W, strain tfp1, stronger effect = lower value 0.99 | locus YDL192W, strain arf1, stronger effect = lower value 0.991 | locus YDR001C, strain nth1, stronger effect = lower value 0.983 | locus YDR069C, strain doa4, stronger effect = lower value 0.966 | locus YDR101C, strain arx1, stronger effect = lower value 1 | locus YDR137W, strain rgp1, stronger effect = lower value 0.997 | locus YDR159W, strain sac3, stronger effect = lower value 0.977 | locus YDR162C, strain NBP2, stronger effect = lower value 1.02 | locus YDR195W, strain ref2 0.957 | locus YDR297W, strain sur2, stronger effect = lower value 0.978 | locus YDR318W, strain mcm21, stronger effect = lower value 1.01 | locus YDR334W, strain swr1, stronger effect = lower value 0.964 | locus YDR335W, strain msn5, stronger effect = lower value 0.988 | locus YDR388W, stronger effect = lower value 0.987 | locus YDR392W, strain spt3, stronger effect = lower value 0.981 | locus YDR502C, strain sam2, stronger effect = lower value 0.99 | locus YEL003W, strain gim4, stronger effect = lower value 0.97 | locus YEL037C, strain rad23, stronger effect = lower value 0.969 | locus YEL061C, strain CIN8 (second series), stronger effect = lower value 0.968 | locus YEL061C, strain CIN8, stronger effect = lower value 1.01 | locus YER015W, strain faa2, stronger effect = lower value 0.976 | locus YER016W, strain bim1, stronger effect = lower value 0.988 | locus YER110C, stronger effect = lower value 0.99 | locus YER111C, strain swi4, stronger effect = lower value 0.97 | locus YER155C, strain BEM2 (second series), stronger effect = lower value 0.969 | locus YER155C, strain BEM2, stronger effect = lower value 1.01 | locus YER167W, strain BCK2, stronger effect = lower value 1.01 | locus YFR010W, strain ubp6, stronger effect = lower value 0.972 | locus YGL078C, strain dbp3, stronger effect = lower value 1 | locus YGL086W, strain mad1, stronger effect = lower value 1.01 | locus YGL167C, strain pmr1, stronger effect = lower value 0.969 | locus YGL173C, strain kem1, stronger effect = lower value 0.969 | locus YGL227W, strain vid30, stronger effect = lower value 0.976 | locus YGL240W, strain doc1, stronger effect = lower value 0.971 | locus YGL248W, strain PDE1, stronger effect = lower value 1.03 | locus YGL253W, strain hxk2, stronger effect = lower value 0.971 | locus YGR135W, strain pre9, stronger effect = lower value 0.99 | locus YGR229C, strain SMI1, stronger effect = lower value 1.03 | locus YGR252W, strain gcn5, stronger effect = lower value 0.989 | locus YHR013C, strain ard1, stronger effect = lower value 0.965 | locus YHR027C, strain rpn1, stronger effect = lower value 0.969 | locus YHR030C, strain SLT2, stronger effect = lower value 1.01 and 0.978 | locus YHR079C, strain IRE1 (second series), stronger effect = lower value 0.992 | locus YHR079C, strain IRE1, stronger effect = lower value 0.973 | locus YHR094C, strain hxt1, stronger effect = lower value 0.986 | locus YHR129C, strain ARP1, stronger effect = lower value 1.02 | locus YHR142W, strain chs7, stronger effect = lower value 0.964 | locus YHR200W, strain rpn10, stronger effect = lower value 1 | locus YIL066C, strain RNR3, stronger effect = lower value 1.04 | locus YIL073C, strain SPO22, stronger effect = lower value 1.08 | locus YIL125W, strain kgd1, stronger effect = lower value 0.99 | locus YIR030C, strain dcg1, stronger effect = lower value 0.989 | locus YJL092W, strain hpr5, stronger effect = lower value 0.99 | locus YJL095W, strain BCK1 (second series), stronger effect = lower value 0.977 | locus YJL095W, strain BCK1, stronger effect = lower value 1.05 and 0.98 | locus YJL115W, strain asf1, stronger effect = lower value 0.977 | locus YJL129C, strain trk1, stronger effect = lower value 0.971 | locus YJL134W, strain LCB3, stronger effect = lower value 1.01 | locus YJL154C, strain vps35, stronger effect = lower value 0.973 | locus YJL164C, strain tpk1, stronger effect = lower value 0.969 | locus YJL166W, strain qcr8, stronger effect = lower value 0.978 | locus YJL168C, strain set2, stronger effect = lower value 0.991 | locus YJL187C, strain SWE1 (second series), stronger effect = lower value 1.03 | locus YJL187C, strain SWE1, stronger effect = lower value 0.979 | locus YJR043C, strain POL32, stronger effect = lower value 1.02
